Screening results (PubChem)
Shown is part of a subset that was picked to be rich in hits.
nsP2pro primary: blocks chikungunya virus nsP2 protease peptide cleavage | FRET peptide cleavage, nsP2pro, fluorescence 1 h | hit rate 1.1% among 31,000 | Q8JUX6 | Potency, µM (doses to about 24.9 µM), for the others: top-dose activity change, negative = inhibition, usual class: inhibitors | AID 1964107; calls by dose curve; note: nearly all actives have a fitted effect of over 60% in size
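Recombinant nsP2pro (150 nM) was preincubated with compound 15 min at room temperature in 10 mM Tris-HCl pH 8.0, 0.01% Tween 20. Peptide 2 FRET substrate (2.5 uM) was then added and fluorescence read after 1 h. Seven-point series, up to 25 uM.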
* hit, by the source's call; i = inactive; ! = not active in a repeat; [ ] = another dose, or the depositor's remark. % is set by controls: 0 for no effect and ±100 for the full control effect; potency is the fitted concentration of half-maximal effect.

SMILES | nsP2pro primary
COCCn1c(C)cnc1CCNS(=O)(=O)c1c(C)nn(C)c1C | 10µM*
CCOC(=O)N1CCN(C(=O)c2sc(C(C)C)nc2C)CC1 | i
O=C1CCCC2=C1C(c1[nH]ncc1Cl)NC(=NCCc1cccnc1)N2 (stereo not drawn) | -7%
COc1cc(F)c(S(=O)(=O)N2CCN(S(=O)(=O)c3cccs3)CC2)c(F)c1 | -3%
CCCOc1ccccc1C(=O)Nc1nc2c(s1)CCCC2 | 13µM*
CC(=O)OCCC(C)CCC1C(C)(O)CCC2C(C)(C)CCCC21C (stereo not drawn) | 2%
Cc1cc2c(s1)Nc1ccccc1N=C2N1CCN(C)CC1 | 11µM*!
CN1CCc2cc3c(cc2C1C1OC(=O)c2c1ccc1c2OCO1)OCO3 (stereo not drawn) | -11%
O=C(NCc1ccnc2[nH]ccc12)c1cncc(Br)c1 | -24%[39.2 µM]
CN(C)CCNc1ncnc2ccc(-c3ccc4c(c3)OCO4)cc12 | -20%
CC1=CC2OC3[C@H](O)C[C@@](C)([C@]34CO4)[C@@]2(CO)[C@H](O)C1=O (stereo partly drawn) | 0.31µM*
CC(C)Oc1ccc(-c2nn([C@@H](C)c3oc4ccc(F)cc4c(=O)c3-c3cccc(F)c3)c3ncnc(N)c23)cc1F | 8%
CN(C)C(=O)N1CCN(C2CCNCC2)C(=O)C1 | 13µM*
O=c1c(NS(=O)(=O)c2cccc(F)c2)ccc2n1C[C@H]1C[C@@H]2CN(S(=O)(=O)c2ccccc2)C1 | 18%
O=C1CCCC2=C1C1(CCCC1)N=C(Nc1nc3cc(Cl)ccc3o1)N2 | 0%
CCOC(=O)C1CCN(C(=O)C(C)(C)NC(=O)Nc2cccc(C(=O)OC)c2)CC1 | i
Brc1cnc2nc(SCc3ccccc3)[nH]c2c1 | -4%
O=C(c1nccc2ccccc12)N1CCc2c(nc(-c3ccccc3)[nH]c2=O)C1 | 3%
CCC1CCC(C(=O)Nc2ccc(S(=O)(=O)Nc3nccs3)cc2)CC1 (stereo not drawn) | i
CCC[C@H](N[C@@H](C)C(=O)N1[C@H](C(=O)O)C[C@@H]2CCCC[C@@H]21)C(=O)O | -13%
Cc1c(C(=O)N2CC[C@@](O)(C3CCOCC3)[C@H](C)C2)n(C)c2c(C)cccc12 | i
CN1C(=O)CC[C@]2(C(=O)N3CCCCC3)CCCC[C@@H]12 | 4%
O=C(NCc1nnc(-c2cc3ccccc3[nH]2)s1)c1ccccc1 | -1%
CCC1CCCCN1C(=O)c1nn(-c2ccc(OC)cc2)c(=O)c2c1c1ccccc1n2C (stereo not drawn) | -15%
N#CC1CCN(C(=O)C2CCN(C(=O)c3ccc(-c4cncnc4)cc3)CC2)CC1 | 4%
SMILES | nsP2pro primary
Cn1c(Cn2ccc(C(F)(F)F)c(Oc3cc(Cl)cc(C#N)c3)c2=O)n[nH]c1=O | -6%
Cc1ccsc1CN1CCc2nc(N3CCN(c4ccccc4F)CC3)ncc2C1 | -20%
Cc1cc(C)cc(C(=O)Nc2cc(C(F)(F)F)ccc2N2CCN(c3ccccc3)CC2)c1 | -17%
OCc1ccc(-c2ccc3ncnc(N4CCOCC4)c3c2)o1 | 13µM*
Fc1ccc(-c2ccc(CNCCSc3nnnn3-c3ccccc3)o2)cc1 | 13µM*
CCOc1cc(C)c(C(C)C)cc1S(=O)(=O)n1ccnc1CC | -19%
O=c1cc(-c2ccncc2)oc2c(-c3cccc(CO)c3)nccc12 | 14µM*
Cc1nnc([C@H]2CCN(C(=O)c3ccccc3)C2)o1 | 1%[39.2 µM]
CCC1C(=O)NCCN1Cc1cn(-c2cccc(F)c2)nc1-c1ccc(C)o1 (stereo not drawn) | 11µM*
COc1cc2ncnc(Oc3ccc(CC(=O)Nc4cnn(C(C)C)c4)cc3)c2cc1OC | 4%
O=C(Nc1ccc(N2CCC(N3CCCCC3)CC2)c(C(=O)O)c1)c1ccc(Br)cc1 | 34%
COc1ccccc1-c1cnc2n[nH]c(-c3ccc4c(c3)OCO4)c2n1 | i
CCCN(C)C(=O)c1c(-c2ccc(F)cc2)noc1[C@H](C)O | -5%[39.2 µM]
O[C@@H]1C[C@@H](c2nc(Cc3ccc(F)cc3Cl)no2)N(Cc2ccc(OC(F)(F)F)cc2)C1 | i
CC(=O)OC1C(OC(=O)c2ccccc2)C2C(C)(C)CCC(OC(C)=O)C2(C)C23CCC(C)(C2)C(=O)CC13 (stereo not drawn) | -14%[10 µM]
CCOC(=O)c1nn(-c2ccc(OC)cc2)c(=O)c2c(N)scc12 | 11µM*
CC(C)CN(C[C@@H](O)[C@H](Cc1ccccc1)NC(=O)[C@@H](NC(=O)CNCc1cccc(F)c1)C(C)(C)C)S(=O)(=O)c1cccc(N)c1 | -5%
Cc1ccc(CN2CC[C@H](c3nnc(-c4ccco4)o3)C2)o1 | 2%[39.2 µM]
CCCNCCOc1ccc(NC(=O)c2c[nH]c3c2C(=O)CCC3)cc1F | 12%
Cc1ccccc1Cn1c(C(=O)O)c(CNCc2cccc(F)c2)c2ccccc21 | -28%
CCN1CCC[C@@H]1CNC(=O)c1ccc2c(c1)NC(=O)/C(=C/c1ccccc1F)S2 | 5%
COc1ccccc1OCc1cc(C(=O)N2CCCCCCCC2)n[nH]1 | i
CC1=C2CC3C(CCC3(C)O)C(C)(O)CC2OC1=O (stereo not drawn) | 55%
O=C(O)Cc1cc(I)c(Oc2ccc(O)c(I)c2)c(I)c1 | 22%
C=C1C(=O)OC2CC3(C)C(CC12)C(C)=CC(O)C3OC(C)=O (stereo not drawn) | 126%
SMILES | nsP2pro primary
O=C(Nc1ccc(F)cc1)c1cc(-c2ccc[nH]2)n[nH]1 | 10µM*
C=C(CCO)C(=O)OCC1OCC(OC(=O)C(=C)CCO[C@@H]2O[C@H](CO)[C@@H](O)[C@H](O)[C@H]2O)C(O)C1O (stereo partly drawn) | -8%[10 µM]
O=C(CCCc1c[nH]c2ccccc12)N1CCc2nc3cc[nH]n3c(=O)c2C1 | i
COCC(=O)N[C@H]1CC[C@]2(C)CC[C@@H](C(C)C(=O)NC3CC3)[C@H](O)[C@H]2[C@@H]1C (stereo partly drawn) | -13%[39.2 µM]
CC1COC2=C1C(=O)C(=O)c1c2ccc2c1CCCC2(C)C (stereo not drawn) | 11µM*
O=C(Nc1ccc([N+](=O)[O-])cc1)Nc1ccc([N+](=O)[O-])cc1 | -8%
CS(=O)(=O)c1ccccc1N1CCN(c2nc3c(c(=O)[nH]2)CSCC3)CC1 | -21%
FC(F)(F)c1cccc(Nc2ccc(CNc3nc(-c4ccccc4C(F)(F)F)nc4ccccc34)cc2)c1 | -11%
Cc1cccnc1C(=O)N[C@@H]1CN(S(C)(=O)=O)C[C@H]1CN(C)C | 3%
